Compounds with a hit are over-represented: about 2.3% of the library has one in this group of screens.
MmCpn inh: blocks the Methanococcus maripaludis chaperonin Mm-Cpn; AID 504842; purified Mm-Cpn ATPase, ADP Transcreener TR-FRET; hit rate 0.031% among 330,000; Potency, µM (series often up to 76.9 µM), for inactives: top-dose activity, negative = inhibition, usual class: inhibitors; also: potency is read from the fitted curve at half-maximal effect; % is scaled to controls: 0 for no effect and ±100 for the full control effect; nearly all actives have a fitted effect of over 80% in size
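Compound-treated chaperonin, 25 nM final, turns over 10 uM ATP at 37°C for 30 min following a 10 min preincubation; ADP generated competes with ADP-d2 for Eu-cryptate antibody, lowering FRET.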
CCT modulator: modulators of cytosolic chaperonin (CCT/TRiC) activity; purified chaperonin ATPase assay, HTRF ADP detection, 30 min; activity change, % (no concentration beside the values), hits read low; hit rate 0.3% among 360,000; in the data active = activity change below about -30%; also: % is scaled to controls: 0 for no effect and ±100 for the full control effect
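ATPase activity: ADP formed was measured by HTRF Transcreener (665/615 nm ratio) after 30 min at 37 deg C with 10 uM ATP. Compounds screened at one 76 uM concentration against 40 or 20 nM TRiC in Tris pH 7.4/KCl/MgCl2/DTT buffer.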
FUS yeast rescue: FUS proteinopathy suppression in yeast; S. cerevisiae FUS-expressing, growth rescue, OD600, 24 h; hit rate 0.24% among 390,000; Potency, µM (top dose mostly 76.6 µM), most hits filed as activators;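 also: potency is read from the fitted curve at half-maximal effect; plate controls were DMSO vehicle for no effect and reference control for full effect; nearly all actives have a fitted effect of over 55% in size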
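Absorbance at 600 nm, taken 24hr after compound addition, measured rescue of FUS-yeast growth at 30C. Induction used 2% galactose with seeding at OD 0.005. Controls: CP55940 from 92uM final, DMSO only.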
Abeta rescue: A-beta toxicity reversal in yeast; hit rate 0.063% among 410,000; yeast expressing A-beta42, growth rescue, OD600, 48 h; response scale: 0% DMSO, 100% iron-clioquinol control; Potency, µM (highest dose often 46.1 µM), most hits filed as activators; AID 1347071; also: potency is read from the fitted curve at half-maximal effect; nearly all actives have a fitted effect of over 55% in size
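Yeast growth medium received pinned compounds, then yeast cells expressing toxic A-beta were added; plates incubated at 30 C for 48 hr. Growth read as absorbance at 600 nm, normalized to DMSO and equimolar FeCl3 plus clioquinol controls.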
aSyn yeast inh: rescues yeast growth from alpha-synuclein toxicity; Yeast expressing alpha-synuclein, growth rescue, BacTiter-Glo, 24 h; Potency, µM (top dose mostly 46.1 µM), without a hit: top-dose growth rescue (activation), most hits filed as activators; hit rate 0.14% among 370,000; AID 652106; also: potency is read from the fitted curve at half-maximal effect; % of control where 0% means no effect; nearly all actives have a fitted effect of over 65% in size
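Galactose-induced alpha-syn yeast (OD600=0.02, raffinose-pregrown) + pinned cpd, 24 hr, 30 deg C; growth by BacTiter-Glo luminescence. Growth restoration scores as activation.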
TDP43 rescue: inhibitors of TDP-43 toxicity in yeast. TDP-43 expressing yeast growth rescue, BacTiter-Glo, 24 h. Potency, µM (highest dose often 46.1 µM), for the others: at the highest dose growth rescue (activation), actives largely listed as activators. hit rate 1.8% among 410,000; also: potency is read from the fitted curve at half-maximal effect; % of control where 0% means no effect; nearly all actives have a fitted effect of over 50% in size
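In this qHTS, compounds that restore growth of yeast expressing TDP-43 appear as activators. Cells (OD600=0.02, galactose medium, raffinose-pregrown) are incubated with compound 24 hr at 30 deg C and growth is quantified by BacTiter-Glo.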
* hit, by the source's call; i = inactive; ? = inconclusive; / = no result given; [ ] = remark or other dose. Unless noted, calls follow the shape of the dose curve; as a rule, active = well fitted curve in the direction sought with a large enough effect; inconclusive = small, poorly fitted or top-dose-only effect, or another doubt; inactive = no such curve, though single readings can be large; an effect the other way counts as inactive or inconclusive.

SMILES | MmCpn inh | CCT modulator | FUS yeast rescue | Abeta rescue | aSyn yeast inh | TDP43 rescue
Nc1ccc(C(=O)N/N=C/c2cccc(Oc3ccccc3)c2)cc1 | 1.6% | 0.3 | i | i | 0.1% | 12.6µM*
C=C1NN(Cc2ccccc2)C(=O)N1c1ccc(OC)cc1 | / | / | / | / | 6.1% | /
CN(C)c1ccc(-c2cc(NC=O)c3ncc(-c4ccc(F)c(Cl)c4)n3c2)cc1 | / | 1.2 | ? | i | -6.1% | 22.4µM*
Oc1ccc(Cl)cc1-c1cc(-c2ccccc2Cl)[nH]n1 | -1.0% | -2.9 | i | i | -2.7% | ?
CCOC(=O)Nc1ccc(/C=C/c2ccnc3ccccc23)cc1 | / | / | / | / | -8.9% | /
C(=N\n1cnnc1)/c1cccc(OCCOc2ccccc2)c1 | -0.1% | -84.0* | i | i | 2.7% | ?
CS(=O)c1ccccc1-c1nc(-c2cccc(Cl)c2)no1 (configuration not stated) | -0.8% | 0.7 | i | i | 7.0% | 12.6µM*
CCOC(=O)[C@]12CCCC3=C1N(CCC3)C(=O)[C@@H](CC(=O)N1CCN(C(=O)C3CC3)CC1)C2 | / | / | i | / | / | /
COc1ccccc1N1CCN(C(=O)c2ccc3c(c2)nc(C)n3-c2cc(OC)c(OC)c(OC)c2)CC1 | / | / | i | / | / | /
COc1ccc(S(=O)(=O)NC(=O)C2(C)CCN2C(=O)C(C)(C)c2ccccc2)cc1 (configuration not stated) | / | -1.0 | i | i | 6.6% | 14.1µM*
Cc1ccc(CN2C(=O)c3ccccc3Sc3ccc(C(=O)NCc4ccco4)cc32)cc1 | / | / | 10µM* | i | / | 22.3%
C=CCS(=O)(=O)c1nc2ccccc2s1 | -1.1% | 2.2 | i | i[9.22 µM] | -0.5% | 22.4µM*
COc1ccc(S(=O)(=O)NCCSCc2ccccc2C)cc1Br | -0.4% | -0.1 | i | i | ? | 15.8µM*
Cn1nnnc1SCCCNCc1ccc(-c2ccc(Br)cc2)o1 | / | / | i | i | / | 0.0%[9.22 µM]
O=C(Nc1nc2ncccn2c1-c1ccc(F)cc1)c1ccccc1 | / | / | i | / | / | /
O=C(CSc1nccn1Cc1ccccc1)NCc1ccc(F)cc1 | / | / | i | i | 7.7% | 3.8%
CCOC(=O)c1c(NC(=O)/C=C/c2ccc(C)cc2)sc2c1CCCC2 | / | / | i | i | / | 19.8%
O=C(COC(=O)c1ccc(F)cc1Cl)NC1CC1 | / | -50.2* | i | i | -4.0% | 0.9%
Cn1nnc2c(NCCc3ccccc3)ncnc21 | / | / | i | i | / | 0.0%
COc1cccc(-c2cnc3c(NC=O)cc(-c4ccc(N(C)C)cc4)cn23)c1 | / | 0.2 | ? | i | -9.2% | 20µM*
COC(=O)c1ccc(CN2C(=O)c3ccccc3C2=O)cc1 | 0.2% | -1.8 | i | i | ? | ?
Cc1ccc(F)cc1C(=O)N1CCCC(c2cc(C(=O)Nc3ccccc3)no2)C1 (configuration not stated) | / | -0.3 | i | i | ? | 35.5µM*
Cc1nc2c(-c3ccc(F)cc3)cnn2c(N)c1-c1ccccc1 | -0.3% | -2.6 | i | i | -15.6% | 12.6µM*
CCCC[C@]12Cc3ccccc3C(O1)c1c(cc(-c3ccccc3)oc1=O)O2 | -0.1%[15.4 µM] | / | / | / | / | /
CCCOC(=O)c1ccc(NC(=O)COC(=O)C2CCN(c3ccc(C(F)(F)F)cn3)CC2)cc1 | / | 1.5 | i | i | -0.2%[1.84 µM] | ?
SMILES | MmCpn inh | CCT modulator | FUS yeast rescue | Abeta rescue | aSyn yeast inh | TDP43 rescue
CCCC(=O)c1ccc(N2CCN(C(=O)c3ccccc3Br)CC2)c(F)c1 | -0.4% | 1.4 | i | i | -0.3% | 22.4µM*
O=C1CN(C(=O)c2ccc(S(=O)(=O)N3CCCC3)cc2)C(c2ccc(F)cc2)c2cc(Br)ccc2N1 (configuration not stated) | / | / | ? | i | / | 5.1%
Cc1cccc(-c2csc(N)c2C(=O)OC(C)C)c1 | 0.5% | -1.5 | i | i | 7.5% | 12.6µM*
CN(C)c1ccc(/C=C/c2c[n+](C)cc3ccccc23)cc1 | / | / | / | / | -2.6% | /
O=C1C(Br)=Cc2cccc3cccc1c23 | -16.9% | -3.4 | i | i | 0.4% | 14.1µM*
COc1ccccc1OCC(=O)/C=C1/N(C)c2ccccc2C1(C)C | ? | 1.8 | i | i | 0.7% | 14.1µM*
N#CC1(c2ccccc2)CCCN1C(=O)c1ccccc1Cl (configuration not stated) | -1.2% | -3.5 | i | i | 4.9% | 19.7%
C/C(=N/NC(=O)CN1CCN(Cc2ccccc2Cl)CC1)c1cccc(O)c1 | / | / | i | / | / | /
CN(C)c1ccc(/C=C/c2nc3ccccc3s2)cc1Cl | / | / | / | / | 15.6% | /
Cc1ccc(CC(=O)NO)cc1 | / | / | / | / | -10.0% | /
COc1ccc(CC(=O)N(C)CC(=O)Nc2ccccc2SC)cc1 | 0.4% | -45.7* | i | i | -16.8% | 10.1%
CCCCCCCSc1nsc(N)n1 | -1.5% | 0.1 | i | i | -14.8% | 12.6µM*
CC(=O)Nc1ccc(Nc2ncnc3sc4c(c23)CCCC4)cc1 | / | / | i | i | 5.8% | ?
N[C@@]12CCc3nonc3[C@]1(O)CC(c1ccccc1)=[N+]2[O-] | 2.1% | -63.3* | i | i | 3.5% | 0.0%
CC(=O)NNC(=S)NC(=O)c1ccc(C)cc1 | -9.0% | -4.8 | i | i | 2.1% | 0.8%
COc1cccc(CNC(=O)CSc2nc(=O)[nH]c3c2CCC3)c1 | / | / | i | i | / | 16.7%
COc1ccccc1C(=O)COC(=O)c1cc([N+](=O)[O-])ccc1N1CCOCC1 | -5.3% | -0.4 | i | i | 12.1% | 11.2µM*
C[C@H]1C2CC(OC(=O)Nc3ccccc3C(F)(F)F)C(C2)[C@H]2CCCCN21 (some centres not stated) | / | / | i | / | / | /
O=C(Cn1nc(-c2ccccc2)ccc1=O)Nc1ccc(N2CCN(C(=O)c3cccs3)CC2)cc1 | 1.7% | 2.0 | 8.91µM* | i | -3.5% | 4.0%
